Hit rate of the full screen: of about 290,000 compounds, about 150 (0.052%) were called active.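 How the source made its calls: active means inhibition of at least 50% with at least 30 cells and total cytoplasm GFP at most 10,000,000; inconclusive means under 30 cells or total GFP of 10,000,000 plus; inactive means the rest.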 This excerpt belongs to a sample that is enriched for actives. Potency and affinity values are given separately.

For the assay, the target named is G-protein coupled receptor 35 (Homo sapiens) (UniProt Q9HC97). Description: GPR35 antagonists blocking zaprinast-driven arrestin recruitment, primary screen, imaging, U2OS, beta-arrestin-GFP, zaprinast agonist (AID 2058). Conditions: U2OS GPR35 beta-arrestin-GFP translocation imaging, zaprinast antagonism; at 10 µM; stronger effect = higher value.
G-protein coupled receptor 35 (Homo sapiens), sequence (Q9HC97 whole entry, looked up): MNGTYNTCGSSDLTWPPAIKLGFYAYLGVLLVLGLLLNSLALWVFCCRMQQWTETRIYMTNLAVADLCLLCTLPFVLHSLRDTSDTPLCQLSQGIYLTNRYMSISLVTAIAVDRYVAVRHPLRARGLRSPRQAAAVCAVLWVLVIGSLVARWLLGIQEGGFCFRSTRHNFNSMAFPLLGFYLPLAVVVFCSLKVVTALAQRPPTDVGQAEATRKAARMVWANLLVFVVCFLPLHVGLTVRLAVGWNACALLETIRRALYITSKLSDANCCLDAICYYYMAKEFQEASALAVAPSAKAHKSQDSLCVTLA
A word on the inhibition: it is the drop in the measured response relative to a control, in per cent. As to `CC(=O)N1CC=C2C(C#N)=C(N)C(C#N)(C#N)C(CCc3ccccc3)C2C1` (stereo not given), the inhibition was -5.1% (inactive). Regarding `CC(O)CSc1nc2c(c(=O)n(C)c(=O)n2C)n1CCCc1ccccc1` (stereo not given), the inhibition is 18.8% (inactive). Take `Cn1c(SCc2ccc(Br)cc2)nc2c(c1=O)SCC2`: the inhibition was -9.1% (inactive). Then `O=C1/C(=C\c2cc([N+](=O)[O-])ccc2O)SC(=S)N1Cc1ccc(Cl)cc1`, with 61.1% (active). Then `COc1ccc(/C=C2/S/C(=N/N=C3\CC4CCC3(C)C4(C)C)NC2=O)cc1` (stereo not given), with 1.4% (inactive); and `N#C/C(=C/c1ccc(N2CCCCCC2)o1)c1ccc(Cl)cc1`, with 87.6% (active). Then `CCOc1ccc(/C=C/C(=O)c2ccccc2)cc1`, with 7% (inactive); and `COc1cccc(CN2CCN(Cc3cccc4nonc34)CC2CCO)c1` (stereo not given), with 8.1% (inactive). Turning to `COc1cc(/C=C2/SC(=S)N(Cc3ccccc3)C2=O)ccc1O`, the inhibition was -5.7% (inactive). For `O=C(Cc1cccc2ccccc12)Nc1cc(Cl)ccc1C(=O)O` the value was -3.5% (inactive).

Turning to `CC(=O)Nc1sc(N/N=C/c2ccc(C)cc2)nc1-c1ccc(C)cc1`, the inhibition was -2.6% (inactive). For `CC1CN(CCC(=O)Nc2ccc3c(c2)OCO3)CC(C)O1` (stereo not given) the value was -12% (inactive); for `Cc1ccc(S(=O)(=O)N/N=C/c2cccc(OC3CSC3)c2)cc1`, 9.4% (inactive); for `CCOC(=O)N1CC=C2C(C#N)=C(N)C(C#N)(C#N)[C@H](c3ccc(OCC)c(OCC)c3)[C@H]2C1`, -0.6% (inactive). Then `CCOC(=O)CC1C(=O)NCCN1c1nc2ccc(C)cn2c(=O)c1/C=C1\SC(=S)N(CC(C)C)C1=O` (stereo not given), with 21.7% (inactive); and `O=c1c(Cc2ccc(F)cc2)c(O)ccn1Cc1cccc(Cl)c1`, with -9.1% (inactive); and `COC(=O)c1cnn(-c2ccc(F)cc2F)c1/C=N/NC(N)=S`, with 17.4% (inactive). Then `CC(C)NC(=O)/C(C#N)=C/c1ccc(N(C)C)o1`, with 19.2% (inactive); and `COC(=O)Cn1c(C)c(/C=C/c2cc[n+](C)cc2)c2ccccc21`, with 17.9% (inactive); and `Cc1c(C(=O)Nc2cccc(N(C)S(C)(=O)=O)c2)cccc1[N+](=O)[O-]`, with -4.4% (inactive).

Regarding `O=C(COC(=O)Cn1cnc2ccccc2c1=O)Nc1cc(Cl)ccc1[N+](=O)[O-]`, the inhibition is -6.5% (inactive).

Turning to `CCOc1ccc(/C=N/NC(=O)Cc2csc(Nc3cccc(C(F)(F)F)c3)n2)c(OCC)c1`, the inhibition is -0.3% (inactive). Then `COC(=O)C1CN(S(=O)(=O)c2cc(OC)ccc2OC)CCS1` (stereo not given), with -8.4% (inactive); and `CCN(CC)c1ccc(/C=C2\SC(=O)N(C(C)C)C2=O)o1`, with 102% (active).

In the case of `Cc1c(C(=O)Nc2ccc(Cc3ccncc3)cc2)cccc1[N+](=O)[O-]`, the inhibition was -1.8% (inactive). Consider `COc1ccc(NC(=O)/C(Cl)=C(/Cl)S(=O)Cc2ccc(Cl)cc2)cn1` (stereo not given), for which the inhibition was 3.1% (inactive).

Take `c1ccc(-c2ccc(SCc3cccnc3)nn2)nc1`: the inhibition was -18.4% (inactive).

Take `CCC(Oc1ccc2ccccc2c1)C(=O)O` (stereo not given): the inhibition is 6.8% (inactive).

Take `COC(=O)c1ccc2c(c1)C(C)(C)C(/C=C/c1ccccc1O)=[N+]2C`: the inhibition was 18.9% (inactive).

`CCc1ccc(/C=C2/SC(=S)N(CCC(=O)Nc3cccnc3)C2=O)cc1`: the inhibition was -11.4% (inactive).

With `O=C(Nc1ccc2c(c1)oc1ccccc12)C1CC1`, the inhibition is 1.2% (inactive).

`O=C(/C=C/c1ccccc1)NC(NC(=S)Nc1ccc(Cl)cc1Cl)C(Cl)(Cl)Cl` (stereo not given): the inhibition is 76.2% (active). As for `O=C(NCc1ccco1)C(=O)NCC1OCCCN1S(=O)(=O)c1ccc(Cl)cc1` (stereo not given), the inhibition is -6.3% (inactive). In the case of `N#C/C(=C\c1ccc(N2CCOCC2)o1)C(=O)NC1CCCCC1`, the inhibition is 8.1% (inactive). For `COC(=O)c1sc(NC(=O)CSc2nnc(Cn3nnc4ccccc43)n2C)nc1C` the value was 5.3% (inactive); for `COc1ccc(C(=O)NCCc2nnc(SCC(=O)Nc3ccc(Br)cc3)n2C)cc1`, 0.4% (inactive). For `CC(=O)N1C=Cc2c(c(C)c3c([nH]c4ccccc43)c2C)C1`, the inhibition is 71.5% (active). Consider `O=C(CCN1C(=O)/C(=C/c2cccs2)SC1=S)Nc1ccc(C(=O)O)c(O)c1`, for which the inhibition was -2.6% (inactive). For `CCN(CC)c1ccc2c(Cl)cc(=O)oc2c1` the value was 4.5% (inactive); for `COc1ccc(NC(=O)c2cc3c([nH]c4ccccc43)c(C)n2)cc1`, -5.7% (inactive). Take `O=C(CSc1nnc(-c2ccc(F)cc2)o1)c1ccc2c(c1)OCCO2`: the inhibition was 11.5% (inactive). With `CC1=CC(C)(C)N(C)C(=O)N1c1ccc(Cl)cc1`, the inhibition is 20.7% (inactive). For `O=C(CCCN1C(=O)/C(=C\c2ccccc2)SC1=S)Nc1ccc(O)cc1C(=O)O` the value was -10% (inactive); for `CCOC(=O)c1c(-c2ccc(C)cc2)csc1NC(=O)/C(C#N)=C/c1ccc(O)c(OC)c1`, 2.7% (inactive).

Consider `CC(/C=C1\SC(=O)N(CC(=O)Nc2ccc(O)cc2)C1=O)=C\c1ccccc1`, for which the inhibition is -6.3% (inactive).

On to `C=CCn1c(SCC(=O)Nc2ccc(Cl)cn2)nnc1C1CC1`, for which the inhibition is -2.5% (inactive).

As to `Cc1ccc(OCCC(=O)NCCc2ccc(S(N)(=O)=O)cc2)cc1`, the inhibition was 21.9% (inactive). Consider `O=C(CCCN1C(=O)S/C(=C\C=C\c2ccccc2)C1=O)Nc1ccc(O)cc1`, for which the inhibition was 18.5% (inactive). As for `CCc1nnc(NC(=O)c2cc(S(=O)(=O)N3CCOCC3)ccc2N2CCCCC2)s1`, the inhibition was 4.8% (inactive). Then `S=c1[nH]nc(COc2ccccc2)n1/N=C/c1c(Cl)cccc1Cl`, with 0.3% (inactive). Regarding `Cc1ccc(/C(C#N)=C\c2ccc(N3CCOCC3)o2)cc1`, the inhibition was 27.2% (inactive). `CN(C)C=NC(=O)c1ccc(N2CCN(c3ncc(C(F)(F)F)cc3Cl)CC2)cc1`: the inhibition was 14.6% (inactive). Regarding `COc1ccc(NC(=O)/C(Cl)=C(/Cl)S(=O)Cc2ccccc2)cn1` (stereo not given), the inhibition is 9.5% (inactive).

In the case of `CCN(C(=O)Cc1c(C(=O)O)n(C)c2ccccc12)c1cccc(C)c1`, the inhibition was 6.8% (inactive). For `CC(NC(=O)NC1CCCCC1)c1ccccc1` (stereo not given) the value was 5.6% (inactive); for `NS(=O)(=O)c1ccc(CCNC(=O)CCCOc2ccccc2)cc1`, 3.9% (inactive). Consider `CC[n+]1ccccc1/C=C/c1ccc(N(C)C)cc1`, for which the inhibition is -10.4% (inactive).

With `Cc1ccc2nc(/C(C#N)=C/c3ccccc3C(=O)O)[nH]c2c1`, the inhibition was -7.1% (inactive).

Regarding `COC(=O)c1sc(N2C(=O)C(O)=C(C(=O)c3ccc(C)o3)C2c2ccc([N+](=O)[O-])cc2)nc1C` (stereo not given), the inhibition is -3.4% (inactive).

Turning to `C=CCN1C(=O)/C(=C/C=C2/N(CC)c3ccc(S(=O)(=O)N(C)C)cc3N2CC)SC1=S`, the inhibition was 9.4% (inactive). For `O=C(c1cc(-c2ccccc2Cl)nc2ccccc12)N1CCOCC1` the value was 10.1% (inactive); for `CC(C)(C)CC(C)(C)NC(=S)Nc1ccc(S(=O)(=O)N2CCOCC2)cc1`, -2.7% (inactive). In the case of `COc1ccc(CC(=O)OCC(=O)NC(=O)NC2CCCCC2)cc1`, the inhibition was 6.4% (inactive). For `O=C(COc1ccc(Cl)cc1Cl)NCCSc1ccc(Cl)cc1`, the inhibition was -14.2% (inactive). Then `O=C(CCCN1C(=O)/C(=C/c2ccccc2)SC1=S)Nc1cccc(O)c1`, with -8.3% (inactive). For `COC(=O)C1=C(C)N=C2SCCC(=O)N2C1c1cc(Br)ccc1OC` (stereo not given) the value was -10.8% (inactive); for `N#CC(C#N)=C1C=C2C=C(N3CCCCCC3)CCC2CC1` (stereo not given), 46% (inactive). On to `Cc1ccc(Cn2ncc3c(N4CCN(c5ccc(C)cc5)CC4)ncnc32)cc1`, for which the inhibition is 1.6% (inactive).

`COc1ccc(NC(=S)N(CCN2CCOCC2)Cc2cc3cc4c(cc3[nH]c2=O)OCO4)cc1`: the inhibition was -1.5% (inactive). For `CN(Cc1nc(-c2cccc(Cl)c2)no1)C1CCOCC1` the value was -8.4% (inactive); for `CC(=O)NS(=O)(=O)c1ccc(NC(=O)/C=C/c2cn(-c3ccccc3)nc2-c2ccccc2)cc1`, -3% (inactive). For `COc1cccc(/C=C2/SC(=S)N(CCCC(=O)Nc3ccc(O)cc3)C2=O)c1` the value was 24% (inactive); for `COC1CCN(C(=O)c2cc(COc3ccc(-n4cncn4)cc3)on2)CC1`, 17.9% (inactive). For `COc1cc(C(=O)Nc2ccc(C(N)=O)cc2)c([N+](=O)[O-])cc1OC`, the inhibition was 3% (inactive). As for `CCN(CC)c1ccc(/C=C(/C#N)C(=O)NC(C)C)o1`, the inhibition is 14.3% (inactive). In the case of `Brc1ccc(N=C/C=C/C=C/Nc2ccc(Br)cc2)cc1`, the inhibition is 40.6% (inactive). For `CSc1ccc(-c2sc(Nc3ccccc3)n[n+]2-c2ccc(F)cc2)cc1` the value was -7.7% (inactive); for `COc1ccccc1N=Nc1ccc(N)c(C)c1`, 5.6% (inactive); for `O=C(CCN1C(=O)S/C(=C/c2ccccc2)C1=O)Nc1ccc(C(=O)O)c(O)c1`, 13.4% (inactive). `O=C(Cn1cncn1)N/N=C/c1cccnc1`: the inhibition is -13.5% (inactive). For `N=C1/C(=C\c2ccc(-c3cccc(Cl)c3)o2)C(=O)N=C2SC=C(c3ccccc3)N12` the value was -1.6% (inactive). `Cc1ccc(-c2cc(-c3ccco3)c3c(N)c(C(=O)NN)oc3n2)cc1`: the inhibition is -7.6% (inactive).

As for `NC1=NC(=O)C2(COC(c3cccnc3)OC2)S1` (stereo not given), the inhibition was -12.6% (inactive). On to `Cc1ccc(/C=C(/C#N)C(=O)NC(C)c2ccccc2)o1` (stereo not given), for which the inhibition is -7.7% (inactive). For `COCCCNC(=S)N(CCCN(C)C)Cc1cc2cc3c(cc2[nH]c1=O)OCCO3` the value was -7.4% (inactive). For `CC(C)c1ccc[n+](-c2nc([O-])sc2C=O)c1`, the inhibition is -8.7% (inactive). Then `CC1=CC(=O)c2ccccc2C1=O`, with 10.8% (inactive); and `O=C(Nc1ccccn1)C1(c2ccccc2)CCCC1`, with 3% (inactive). For `Oc1ccc(/C=N/Nc2nc(-c3cccnc3)nc3ccccc23)c(O)c1` the value was 8.3% (inactive); for `C#CCOCCOCCOCCNc1nc(N2CCN(C(=O)[C@H]([C@@H](C)CC)n3cc(CCCN=C(N)N)nn3)CC2)nc(N2CCN(C(=O)[C@H](Cc3ccc(O)cc3)n3cc(CCO)nn3)CC2)n1`, -6.4% (inactive).

These data come from PubChem BioAssay AID2058 (Sanford-Burnham Center for Chemical Genomics, 2009).
